Data as given in the supplement of paper PMC10849652.
The full data set covers some 8,800 targets. This sample favours those with a hit. About 0.5% of all pairs of compound and target were hits. A number with no mark means an inactive call.

Key:
Assay in all cases: log2 fold change, soluble protein after heating vs DMSO (PISA); higher = thermal stabilisation; K562 lysate, 10 uM; active = over 0.2 and 3.5 SD of the protein, either way, in both replicates (recomputed)
[1] = compound: NCC(=O)Nc1ccc(-n2nc(C(F)(F)F)cc2-c2ccc3c(ccc4ccccc43)c2)cc1
Procedure, shortened: (§1)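 Dounce homogenisation of K562 pellets in PBS pH 7.4 with 1 mM MgCl2 produced a crude extract, used at 1 mg/mL protein. Exposure to 10 μM compound lasted 30 min, and aliquots were then heated for 3 min across 48°C-58°C, pooled and brought to 0.5% NP-40 at 4°C. The supernatant after 21,000xg for 90 min was quantified by TMTpro 16plex LC-MS/MS with channel sums equalised. Duplicate values are given as log-two fold change in thermal stability relative to solvent controls.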

vorinostat = compound: O=C(CCCCCCC(=O)Nc1ccccc1)NO [vorinostat]
Procedure, shortened: as §1

silmitasertib = compound: O=C(O)c1ccc2c(c1)nc(Nc1cccc(Cl)c1)c1ccncc12 [silmitasertib]
Procedure, shortened: as §1

[2] = compound: O=C1NC(=O)C(c2cnc3ccccn23)=C1c1cn2c3c(cc(F)cc13)CN(C(=O)N1CCCCC1)CC2
Procedure, shortened: as §1

entospletinib = compound: c1cn2cc(-c3ccc4cn[nH]c4c3)nc(Nc3ccc(N4CCOCC4)cc3)c2n1 [entospletinib]
Procedure, shortened: as §1

Chain of UniProt Q9Y3B4 (Q9Y3B4 whole entry, looked up): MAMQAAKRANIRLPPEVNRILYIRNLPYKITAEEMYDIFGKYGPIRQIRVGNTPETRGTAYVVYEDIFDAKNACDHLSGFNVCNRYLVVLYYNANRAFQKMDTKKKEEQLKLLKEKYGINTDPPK
Chain of UniProt Q9UNE7 (Q9UNE7 whole entry, looked up): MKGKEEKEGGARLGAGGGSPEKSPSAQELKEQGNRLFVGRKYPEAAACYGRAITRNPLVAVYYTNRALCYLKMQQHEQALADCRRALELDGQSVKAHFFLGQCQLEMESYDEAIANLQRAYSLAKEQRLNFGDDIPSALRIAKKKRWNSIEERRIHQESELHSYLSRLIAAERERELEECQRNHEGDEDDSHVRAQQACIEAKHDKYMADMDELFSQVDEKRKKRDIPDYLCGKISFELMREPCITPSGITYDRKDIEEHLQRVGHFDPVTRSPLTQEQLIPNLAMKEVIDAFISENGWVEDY
Chain of UniProt Q9H668 (Q9H668 whole entry, looked up): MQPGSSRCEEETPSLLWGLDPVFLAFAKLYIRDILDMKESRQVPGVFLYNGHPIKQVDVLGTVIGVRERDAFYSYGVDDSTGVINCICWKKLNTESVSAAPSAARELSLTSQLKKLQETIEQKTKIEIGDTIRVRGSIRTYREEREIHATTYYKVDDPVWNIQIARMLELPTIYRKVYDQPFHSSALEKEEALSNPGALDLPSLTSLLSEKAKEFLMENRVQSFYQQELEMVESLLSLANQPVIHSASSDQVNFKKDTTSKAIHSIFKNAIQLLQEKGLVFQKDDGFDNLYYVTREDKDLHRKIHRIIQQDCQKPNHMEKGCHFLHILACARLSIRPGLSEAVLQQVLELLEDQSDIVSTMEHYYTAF
Chain of UniProt Q96SB8 (Q96SB8 whole entry, looked up): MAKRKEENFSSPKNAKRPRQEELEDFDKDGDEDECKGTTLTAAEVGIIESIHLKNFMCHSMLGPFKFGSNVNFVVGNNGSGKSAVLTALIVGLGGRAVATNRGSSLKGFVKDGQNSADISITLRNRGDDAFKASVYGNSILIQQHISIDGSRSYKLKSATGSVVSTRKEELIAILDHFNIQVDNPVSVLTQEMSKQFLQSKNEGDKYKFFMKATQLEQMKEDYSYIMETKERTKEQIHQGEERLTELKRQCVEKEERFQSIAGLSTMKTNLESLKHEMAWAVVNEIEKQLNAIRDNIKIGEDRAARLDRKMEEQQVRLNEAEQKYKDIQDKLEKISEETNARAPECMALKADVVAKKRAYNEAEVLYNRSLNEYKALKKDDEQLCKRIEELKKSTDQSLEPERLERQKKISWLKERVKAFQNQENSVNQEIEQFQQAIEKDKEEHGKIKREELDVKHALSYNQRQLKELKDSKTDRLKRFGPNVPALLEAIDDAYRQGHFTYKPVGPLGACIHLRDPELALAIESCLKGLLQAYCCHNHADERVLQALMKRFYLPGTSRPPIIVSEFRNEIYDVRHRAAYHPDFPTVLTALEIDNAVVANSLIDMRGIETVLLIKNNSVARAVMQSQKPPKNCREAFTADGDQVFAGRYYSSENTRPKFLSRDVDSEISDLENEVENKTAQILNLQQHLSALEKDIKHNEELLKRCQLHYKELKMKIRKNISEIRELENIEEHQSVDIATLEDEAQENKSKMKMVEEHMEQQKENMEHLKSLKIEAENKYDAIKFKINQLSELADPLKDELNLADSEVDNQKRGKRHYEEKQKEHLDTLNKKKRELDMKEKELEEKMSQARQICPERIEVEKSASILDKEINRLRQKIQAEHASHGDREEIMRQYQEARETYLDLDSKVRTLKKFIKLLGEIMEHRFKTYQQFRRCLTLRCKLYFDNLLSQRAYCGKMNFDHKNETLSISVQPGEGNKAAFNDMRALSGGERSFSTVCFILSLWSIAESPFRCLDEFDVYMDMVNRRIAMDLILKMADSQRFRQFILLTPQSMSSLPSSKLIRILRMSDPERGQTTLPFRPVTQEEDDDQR
Chain of UniProt O14975 (O14975 whole entry, looked up): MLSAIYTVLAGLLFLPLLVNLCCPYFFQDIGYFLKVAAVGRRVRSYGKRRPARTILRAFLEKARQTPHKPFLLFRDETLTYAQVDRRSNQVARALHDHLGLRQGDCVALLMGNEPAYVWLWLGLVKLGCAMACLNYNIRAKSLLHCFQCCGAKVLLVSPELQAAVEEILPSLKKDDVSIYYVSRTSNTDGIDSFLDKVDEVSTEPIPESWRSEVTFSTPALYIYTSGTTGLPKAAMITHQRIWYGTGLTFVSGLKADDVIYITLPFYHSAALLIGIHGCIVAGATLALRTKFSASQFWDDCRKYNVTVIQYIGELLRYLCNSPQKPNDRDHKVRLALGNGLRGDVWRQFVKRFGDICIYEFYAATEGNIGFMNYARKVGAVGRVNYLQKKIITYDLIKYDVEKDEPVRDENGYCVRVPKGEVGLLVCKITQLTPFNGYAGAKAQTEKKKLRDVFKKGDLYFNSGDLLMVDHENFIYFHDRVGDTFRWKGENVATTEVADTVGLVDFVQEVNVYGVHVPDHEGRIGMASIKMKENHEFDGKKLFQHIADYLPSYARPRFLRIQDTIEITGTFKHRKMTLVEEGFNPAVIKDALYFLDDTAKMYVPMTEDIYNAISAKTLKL
Chain of UniProt Q9UJZ1 (Q9UJZ1 whole entry, looked up): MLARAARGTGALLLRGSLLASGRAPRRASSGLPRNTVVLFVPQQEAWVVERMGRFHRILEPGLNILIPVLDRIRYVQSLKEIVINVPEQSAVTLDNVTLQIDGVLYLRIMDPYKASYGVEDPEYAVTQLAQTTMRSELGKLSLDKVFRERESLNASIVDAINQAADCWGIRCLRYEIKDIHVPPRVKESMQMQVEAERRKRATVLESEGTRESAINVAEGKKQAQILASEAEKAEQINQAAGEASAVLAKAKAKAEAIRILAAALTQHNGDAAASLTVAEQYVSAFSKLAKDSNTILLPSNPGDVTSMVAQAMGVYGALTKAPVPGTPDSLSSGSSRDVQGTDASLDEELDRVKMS
Chain of UniProt P49281 (P49281 whole entry, looked up): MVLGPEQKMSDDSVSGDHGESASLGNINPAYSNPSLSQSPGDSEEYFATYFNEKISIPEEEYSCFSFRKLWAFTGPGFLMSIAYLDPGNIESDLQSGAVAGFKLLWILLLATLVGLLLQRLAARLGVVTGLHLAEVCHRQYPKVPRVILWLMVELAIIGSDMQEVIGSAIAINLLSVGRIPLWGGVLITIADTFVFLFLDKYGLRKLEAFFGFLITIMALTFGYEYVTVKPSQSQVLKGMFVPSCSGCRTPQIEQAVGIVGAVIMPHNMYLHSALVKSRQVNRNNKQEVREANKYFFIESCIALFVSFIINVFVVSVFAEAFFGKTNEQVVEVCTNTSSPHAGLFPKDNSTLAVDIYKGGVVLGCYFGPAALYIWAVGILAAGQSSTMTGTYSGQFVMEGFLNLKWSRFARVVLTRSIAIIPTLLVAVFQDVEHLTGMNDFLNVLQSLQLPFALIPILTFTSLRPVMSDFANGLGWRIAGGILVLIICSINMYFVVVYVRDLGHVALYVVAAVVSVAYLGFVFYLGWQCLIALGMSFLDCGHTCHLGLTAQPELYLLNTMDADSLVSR
Chain of UniProt Q6KCM7 (Q6KCM7 whole entry, looked up): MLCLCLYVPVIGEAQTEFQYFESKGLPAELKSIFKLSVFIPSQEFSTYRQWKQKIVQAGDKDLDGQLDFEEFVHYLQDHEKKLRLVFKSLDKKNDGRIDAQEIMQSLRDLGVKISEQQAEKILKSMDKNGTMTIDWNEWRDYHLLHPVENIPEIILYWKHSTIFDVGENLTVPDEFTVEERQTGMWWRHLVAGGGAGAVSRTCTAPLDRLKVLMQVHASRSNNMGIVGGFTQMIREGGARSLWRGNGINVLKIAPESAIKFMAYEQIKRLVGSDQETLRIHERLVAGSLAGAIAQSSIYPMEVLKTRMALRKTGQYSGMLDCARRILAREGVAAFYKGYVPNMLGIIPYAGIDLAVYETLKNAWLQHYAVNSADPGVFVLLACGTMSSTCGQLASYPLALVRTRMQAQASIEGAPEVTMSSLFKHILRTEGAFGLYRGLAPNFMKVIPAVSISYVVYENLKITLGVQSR
Chain of UniProt P62306 (P62306 whole entry, looked up): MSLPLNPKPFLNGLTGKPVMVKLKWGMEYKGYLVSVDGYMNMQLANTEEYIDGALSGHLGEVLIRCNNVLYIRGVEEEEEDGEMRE
Chain of UniProt Q96DW6 (Q96DW6 whole entry, looked up): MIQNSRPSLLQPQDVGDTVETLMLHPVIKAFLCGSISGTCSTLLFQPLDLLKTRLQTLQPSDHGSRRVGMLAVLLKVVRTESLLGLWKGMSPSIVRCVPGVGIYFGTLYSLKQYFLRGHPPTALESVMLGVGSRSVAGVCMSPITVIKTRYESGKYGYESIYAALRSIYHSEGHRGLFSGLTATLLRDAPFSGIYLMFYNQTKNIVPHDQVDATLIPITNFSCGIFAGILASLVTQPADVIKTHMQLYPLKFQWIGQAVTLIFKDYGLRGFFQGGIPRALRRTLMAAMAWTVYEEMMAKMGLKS
Chain of UniProt Q6PML9 (Q6PML9 whole entry, looked up): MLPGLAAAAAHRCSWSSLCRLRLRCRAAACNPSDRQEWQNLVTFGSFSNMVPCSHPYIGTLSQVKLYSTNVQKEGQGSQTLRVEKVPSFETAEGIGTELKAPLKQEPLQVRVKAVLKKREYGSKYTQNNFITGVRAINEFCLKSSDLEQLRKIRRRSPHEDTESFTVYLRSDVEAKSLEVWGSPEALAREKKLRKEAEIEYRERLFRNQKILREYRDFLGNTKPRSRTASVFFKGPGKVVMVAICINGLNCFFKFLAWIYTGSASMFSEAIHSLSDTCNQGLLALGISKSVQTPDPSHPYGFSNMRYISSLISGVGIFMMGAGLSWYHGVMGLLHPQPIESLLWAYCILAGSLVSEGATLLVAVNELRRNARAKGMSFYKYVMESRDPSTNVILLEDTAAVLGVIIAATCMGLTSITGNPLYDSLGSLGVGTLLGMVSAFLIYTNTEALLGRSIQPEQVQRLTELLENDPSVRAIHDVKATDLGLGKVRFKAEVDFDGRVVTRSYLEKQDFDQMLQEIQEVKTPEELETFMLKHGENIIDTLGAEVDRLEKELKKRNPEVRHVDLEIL

| Target | log2 fold change [1] | log2 fold change (vorinostat) | log2 fold change (silmitasertib) | log2 fold change [2] | log2 fold change (entospletinib) |
| --- | --- | --- | --- | --- | --- |
| SLC27A2 (UniProt O14975) | -0.108 | -0.237 | 0.08 | 0.367 | -0.023 |
| SNRPF (UniProt P62306) | -0.019 | -0.014 | -0.001 | -0.01 | -0.016 |
| SLC26A6 (UniProt Q9BXS9) | 0.012 | 0.048 | 0.03 | 0.021 | -0.111 |
| STK36 (UniProt Q9NRP7) | 0.283 | 0.143 | -0.032 | 0.101 | -0.031 |
| SMC6 (UniProt Q96SB8) | -0.006 | -0.245 (active) | -0.022 | 0.019 | -0.013 |
| STN1 (UniProt Q9H668) | -0.03 | -0.2 | -0.111 | 0.126 | 0.049 |
| SSB (UniProt E7ERC4) | -0.063 | 0.012 | 0.105 | -0.11 | -0.092 |
| SND1 (UniProt Q7KZF4) | 0.001 | -0.414 (active) | 0.048 | 0.013 | 0.013 |
| STUB1 (UniProt Q9UNE7) | -0.012 | -0.33 (active) | 0.015 | 0.006 | 0.019 |
| SYNRG (UniProt Q9UMZ2) | 0.02 | -0.002 | -0.01 | -0.002 | -0.014 |
| SMG6 (UniProt Q86US8) | 0.119 | -0.3 (active) | 0.015 | -0.012 | 0.024 |
| TAF9 (UniProt Q16594) | 0.002 | -0.099 | -0.011 | -0.003 | -0.017 |
| SFR1 isoform 2 (UniProt Q86XK3) | 0.092 | -0.074 | 0.023 | -0.026 | -0.043 |
| SLC30A9 (UniProt Q6PML9) | -0.109 | 0.071 | -0.058 | 0.004 | -0.027 |
| SMAD9 (UniProt O15198) | 0.007 | -0.436 (active) | 0.023 | -0.012 | 0.017 |
| SLC30A6 isoform 2 (UniProt Q6NXT4) | 0.014 | 0.11 | 0.01 | 0.001 | 0.064 |
| SLC11A2 isoform 3 (UniProt P49281) | -0.011 | 0 | -0.047 | 0.013 | -0.054 |
| SYNE2 isoform 2 (UniProt Q8WXH0) | 0.071 | 0.088 | -0.015 | 0.051 | -0.003 |
| SLC25A38 (UniProt Q96DW6) | -0.093 | 0.109 | 0.129 | -0.019 | -0.075 |
| SLC19A1 (UniProt P41440) | 0.003 | 0.01 | -0.024 | -0.054 | -0.002 |
| SLC25A25 isoform 3 (UniProt Q6KCM7) | 0.016 | 0.054 | 0.02 | -0.036 | 0.001 |
| STOML2 (UniProt Q9UJZ1) | 0.03 | 0.129 | -0.021 | 0.028 | 0.011 |
| SF3B6 (UniProt Q9Y3B4) | 0.018 | -0.273 (active) | 0.026 | 0.007 | -0.015 |
| SLC25A36 (UniProt Q96CQ1) | -0.172 | -0.071 | 0.001 | 0.033 | 0.013 |
